The source made the active and inactive calls.
Columns and labels:
[1] = tested on: PRMT1 (protein arginine N-methyltransferase 1); test: small molecules binding arginine methyltransferase PRMT1 – biochemical, small-molecule microarray, 635 nm fluorescence, primary screen (AID 1088); conditions: higher = more signal;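 note: binding of Prmt1 protein to compounds spotted on small-molecule microarray slides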
[2] = growth effects on S. cerevisiae YJM789 – YJM789 clinical isolate, OD600, 24 h, basal, primary screen (AID 1089); conditions: higher = more signal, called active from +8 up or from −8 down;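 note: growth of clinical yeast isolate S. cerevisiae YJM 789 seeded 1000 cells per well; test concentration not given here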
[3] = S. pombe growth modifiers, basal conditions – strain 972, OD600, 24 h, no modulator, primary screen (AID 1090);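 note: basal condition with compound alone and no growth modifier present; test concentration not given here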; conditions: S. pombe 972 growth, higher = more signal, called active from +8 up or from −8 down
[4] = budding yeast growth modifiers under rapamycin – strain BY4716, OD600, 96 h, primary screen (AID 1091); note: test concentration not given here; conditions: S. cerevisiae BY4716 + rapamycin, higher = more signal, called active from +8 up or from −8 down
[5] = molecular target: Torsin-1A-interacting protein 2 (Homo sapiens) (UniProt Q8NFQ8); test: small molecules binding lysate-expressed LULL1 – cell lysate, human LULL1 lysate, 635/667 nm fluorescence, primary screen (AID 1092); conditions: small-molecule microarray, hLULL1 lysate binding, 635 nm fluorescence; higher = more signal;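 note: probe is lysate of COS7 cells overexpressing human LULL1; score merges per-feature 667 nm fluorescence with signal-to-noise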
Chain of Torsin-1A-interacting protein 2 (Homo sapiens) (Q8NFQ8 whole entry, looked up): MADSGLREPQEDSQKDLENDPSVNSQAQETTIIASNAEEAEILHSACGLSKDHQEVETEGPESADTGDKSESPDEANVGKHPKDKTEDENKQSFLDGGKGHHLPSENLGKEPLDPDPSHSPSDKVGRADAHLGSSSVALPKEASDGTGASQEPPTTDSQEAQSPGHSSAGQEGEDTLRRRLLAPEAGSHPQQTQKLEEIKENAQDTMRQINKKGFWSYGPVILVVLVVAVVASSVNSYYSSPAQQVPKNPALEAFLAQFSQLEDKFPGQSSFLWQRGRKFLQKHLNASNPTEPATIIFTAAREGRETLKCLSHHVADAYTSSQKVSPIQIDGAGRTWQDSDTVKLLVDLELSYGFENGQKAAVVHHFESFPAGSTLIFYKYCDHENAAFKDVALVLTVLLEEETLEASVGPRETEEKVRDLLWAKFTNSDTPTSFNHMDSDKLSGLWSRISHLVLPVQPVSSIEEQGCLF

[6] = optical density change of DRC41 E. coli – strain DRC41, OD650, 24 h, E. coli filamentation project, primary screen (AID 1093);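 note: MC1000 strain lacking acrAB efflux and sulA so SOS filamentation is blocked; test concentration not given here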; conditions: E. coli DRC41 growth, higher = more signal, called active from +8 up or from −8 down
[7] = probe aLefty2 binding to arrayed compounds – biochemical, biotinylated probe, 635/667 nm fluorescence, primary screen (AID 1094); conditions: small-molecule microarray, higher = more signal;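 note: score merges spot fluorescence near 667 nm with spot signal-to-noise ratio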
[8] = tested on: Noggin (protein binding on small-molecule microarray); test: small molecules binding Noggin protein – biochemical, 635/667 nm fluorescence, primary screen (AID 1095); conditions: 635 nm fluorescence, higher = more signal;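 note: score merges 667 nm feature fluorescence with signal to noise over triplicate slides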
[9] = molecular target: Neurogenic locus notch homolog protein 3 (Homo sapiens) (UniProt Q9UM47); test: small molecules binding NOTCH3 protein – biochemical, 635/667 nm fluorescence, primary screen (AID 1096); conditions: small-molecule microarray, 635 nm fluorescence, higher = more signal
Chain of Neurogenic locus notch homolog protein 3 (Homo sapiens) (Q9UM47 whole entry, looked up): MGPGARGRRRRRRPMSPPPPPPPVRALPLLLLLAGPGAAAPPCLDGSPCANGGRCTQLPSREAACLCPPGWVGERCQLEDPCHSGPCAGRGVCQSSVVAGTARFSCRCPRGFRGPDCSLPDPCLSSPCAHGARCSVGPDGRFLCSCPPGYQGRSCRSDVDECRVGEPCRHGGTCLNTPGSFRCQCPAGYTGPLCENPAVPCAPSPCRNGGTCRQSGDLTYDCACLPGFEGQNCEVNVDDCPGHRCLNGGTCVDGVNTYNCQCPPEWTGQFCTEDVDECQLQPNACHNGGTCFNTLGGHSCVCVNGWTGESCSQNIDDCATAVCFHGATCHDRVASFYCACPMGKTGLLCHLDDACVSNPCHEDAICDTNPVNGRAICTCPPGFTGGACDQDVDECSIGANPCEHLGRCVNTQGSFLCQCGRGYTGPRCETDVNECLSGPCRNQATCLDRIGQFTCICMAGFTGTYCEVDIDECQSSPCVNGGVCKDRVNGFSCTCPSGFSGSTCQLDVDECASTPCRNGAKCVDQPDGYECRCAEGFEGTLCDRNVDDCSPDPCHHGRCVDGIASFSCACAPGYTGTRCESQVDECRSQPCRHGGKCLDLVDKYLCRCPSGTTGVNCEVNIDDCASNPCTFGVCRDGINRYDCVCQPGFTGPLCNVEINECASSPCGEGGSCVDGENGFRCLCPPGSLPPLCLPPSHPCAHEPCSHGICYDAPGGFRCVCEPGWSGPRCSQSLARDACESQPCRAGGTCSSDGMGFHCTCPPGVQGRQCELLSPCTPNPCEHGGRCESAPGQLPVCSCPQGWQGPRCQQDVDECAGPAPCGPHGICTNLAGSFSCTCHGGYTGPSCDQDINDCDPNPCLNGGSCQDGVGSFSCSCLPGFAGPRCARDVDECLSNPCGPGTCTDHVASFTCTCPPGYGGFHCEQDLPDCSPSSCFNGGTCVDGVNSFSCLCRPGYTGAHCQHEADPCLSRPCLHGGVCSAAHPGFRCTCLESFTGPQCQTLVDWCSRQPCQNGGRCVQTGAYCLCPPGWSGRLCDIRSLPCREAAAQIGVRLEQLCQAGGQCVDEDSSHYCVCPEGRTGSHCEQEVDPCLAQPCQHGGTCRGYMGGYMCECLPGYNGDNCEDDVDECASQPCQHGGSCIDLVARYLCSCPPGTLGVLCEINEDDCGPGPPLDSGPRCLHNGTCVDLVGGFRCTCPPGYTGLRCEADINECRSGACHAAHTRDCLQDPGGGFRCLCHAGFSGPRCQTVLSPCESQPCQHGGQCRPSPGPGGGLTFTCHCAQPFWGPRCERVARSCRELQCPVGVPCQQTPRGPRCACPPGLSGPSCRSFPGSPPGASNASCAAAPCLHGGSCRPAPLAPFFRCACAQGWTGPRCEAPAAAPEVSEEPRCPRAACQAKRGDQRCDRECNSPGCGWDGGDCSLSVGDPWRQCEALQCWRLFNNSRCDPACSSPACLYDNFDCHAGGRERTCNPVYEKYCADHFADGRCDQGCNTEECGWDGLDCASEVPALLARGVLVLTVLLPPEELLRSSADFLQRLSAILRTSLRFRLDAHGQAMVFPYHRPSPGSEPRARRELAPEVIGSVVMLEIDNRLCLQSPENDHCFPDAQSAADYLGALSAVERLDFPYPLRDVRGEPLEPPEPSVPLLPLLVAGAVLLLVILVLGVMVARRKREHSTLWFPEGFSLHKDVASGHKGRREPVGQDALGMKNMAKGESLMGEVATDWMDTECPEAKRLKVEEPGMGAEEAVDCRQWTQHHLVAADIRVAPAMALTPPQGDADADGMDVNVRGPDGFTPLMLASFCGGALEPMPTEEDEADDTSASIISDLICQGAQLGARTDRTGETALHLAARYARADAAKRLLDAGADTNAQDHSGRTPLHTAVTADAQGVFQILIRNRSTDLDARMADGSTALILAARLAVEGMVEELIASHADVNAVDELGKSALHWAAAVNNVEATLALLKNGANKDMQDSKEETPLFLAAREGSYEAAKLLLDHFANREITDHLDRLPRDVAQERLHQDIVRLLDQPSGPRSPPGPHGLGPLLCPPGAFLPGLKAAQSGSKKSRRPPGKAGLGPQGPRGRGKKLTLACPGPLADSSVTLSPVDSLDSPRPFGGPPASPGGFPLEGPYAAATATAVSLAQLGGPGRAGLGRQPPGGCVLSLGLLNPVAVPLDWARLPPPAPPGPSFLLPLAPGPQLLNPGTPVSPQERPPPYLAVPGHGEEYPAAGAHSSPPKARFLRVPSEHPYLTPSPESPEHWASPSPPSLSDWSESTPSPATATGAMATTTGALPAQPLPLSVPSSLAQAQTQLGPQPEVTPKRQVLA

[10] = probe aEGFR binding to arrayed compounds – biochemical, biotinylated probe, 635/667 nm fluorescence, primary screen (AID 1097); conditions: small-molecule microarray, higher = more signal;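 note: probe is a biotinylated anti-EGFR antibody binding compounds printed on slides; score combines fluorescence near 667 nm and signal to noise of each spot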

Structure (SMILES) | composite z-score [1] | z-score [2] | z-score [3] | z-score [4] | composite z-score [5] | z-score [6] | composite z-score [7] | composite z-score [8] | composite z-score [9] | composite z-score [10]
CN1C(=O)C2C=CC(C(O)c3ccc([N+](=O)[O-])cc3)N(Nc3ccccc3)C2C1=O (stereo not given) | 1.38 | 0.439 (inactive) | -0.184 (inactive) | 0.315 (inactive) | 3.25 | -1.69 (inactive) | 0.222 | -0.0487 | 1.03 | 0.0089
Cc1c(NC(=O)/C(C#N)=C/C=C/c2ccc([N+](=O)[O-])cc2)c(=O)n(-c2ccccc2)n1C | 1.49 | 0.437 (inactive) | -0.914 (inactive) | 0.0795 (inactive) | 3.17 | -1.46 (inactive) | -0.022 | 0.305 | 1.04 | 0.0506
CCCCCCc1nc(-c2ccc(OC)nc2)c(C)c2c1[Si](C(C)C)(C(C)C)OC2 | 0.319 | -0.0796 (inactive) | -0.329 (inactive) | 0.182 (inactive) | -0.627 | 0.836 (inactive) | 0.054 | 0.293 | 0.0448 | -0.131
C=CCN1C(=O)[C@@]2(O[C@@H](CCO)[C@H]([Si](C)(C)c3ccc(OC)cc3)[C@H]2C)c2cc(N3CCCCC3=O)ccc21 | 1.55 | 0.451 (inactive) | 0.215 (inactive) | 1.81 (inactive) | 2.24 | 0.649 (inactive) | -0.157 | 1.19 | 0.868 | -0.0662
C=CCC(OC(C)=O)[C@@H]1[C@@H](N(Cc2cccc3ccccc23)C(=O)c2ccc(C)cc2)c2cc(OCCCO)ccc2N1C(=O)Cc1ccc2ccccc2c1 (stereo not given in full) | -0.52 | -1.8 (inactive) | -0.825 (inactive) | -0.614 (inactive) | 0.318 | 1.17 (inactive) | -0.113 | -0.206 | 0.141 | -0.184
O=C1OCCC/C=C\[C@H]2OC34C=CCN(Cc5ccccc5)C(=O)[C@H]3N(CCO)C(=O)[C@@H]4C12 (stereo not given in full) | 0.216 | -0.27 (inactive) | -1.72 (inactive) | -0.462 (inactive) | 2.22 | 2.29 (inactive) | 0.235 | -0.353 | 0.0094 | 0.0618
OCCCc1cc[n+](Cc2cc3c(cc2Br)OCO3)cc1 | 0.115 | -0.41 (inactive) | -0.688 (inactive) | -0.213 (inactive) | -0.0854 | 0.0566 (inactive) | 0.193 | -0.617 | -0.785 | -0.12
COC(=O)C[C@H]1O[C@]2(C(=O)N(C)c3ccccc32)[C@@H](C)[C@@H]1[Si](C)(C)c1ccccc1 | 1.17 | -4.03 (inactive) | -5.37 (inactive) | -2.45 (inactive) | 0.687 | 0.23 (inactive) | 0.0718 | 1.23 | 1.08 | -0.0675
COc1ccc([Si](C)(C)[C@H]2[C@H](CC(=O)N(CCO)Cc3ccccc3)O[C@@]3(C(=O)N(c4ccccc4)c4ccccc43)[C@@H]2C)cc1 | 1.51 | 1.48 (inactive) | 0.656 (inactive) | 3.73 (inactive) | 1.79 | -0.366 (inactive) | -0.11 | 1.3 | 1.11 | -0.13
C=C(COC)C(=O)CC[C@@H](OC(=O)c1ccccc1-c1ccccc1C(=O)O)c1ccccc1OCCO | 1.37 | -1.4 (inactive) | -1.95 (inactive) | -1.12 (inactive) | -0.225 | -0.434 (inactive) | -0.122 | 0.641 | 0.586 | -0.184
CCOC(=O)C1=CC[C@@H](c2ccccc2)N(S(=O)(=O)c2ccc(C)cc2)[C@@H]1C#N | 0.712 | -0.671 (inactive) | -2.08 (inactive) | 0.529 (inactive) | 2.69 | 0.405 (inactive) | 0.0979 | -0.59 | 0.749 | -0.013
CS(=O)(=O)CCOC(=O)C1=CC(CCCO)=CC(C2CC2)N(Cc2sc3ccccc3c2Cl)C=C1C(=O)OCCS(C)(=O)=O (stereo not given) | 1.13 | -0.853 (inactive) | -5.1 (inactive) | -1.47 (inactive) | 3.09 | 0.189 (inactive) | 0.247 | 0.482 | 1.09 | 0.0432
COC(=O)[C@H](Cc1ccccc1)N1CC(C)(OC)O[C@@H](Cc2ccccc2)[C@H]1/C=C/C1CC1 (stereo not given in full) | 0.38 | 0.0394 (inactive) | -2.37 (inactive) | -0.184 (inactive) | 0.638 | -0.0718 (inactive) | -0.124 | -0.305 | -0.68 | -0.15
CC(C)C[C@H]1NC(=O)CNC(=O)[C@@]23C(=O)N[C@@H](Cc4ccccc4)C2[C@H](C)[C@@]2(C)O[C@H]2C3/C=C/C/C=C\CNC1=O (stereo not given in full) | 1.08 | -0.599 (inactive) | 0.189 (inactive) | -0.612 (inactive) | 0.921 | -0.743 (inactive) | -0.157 | 0.104 | 0.713 | -0.105
O=C1NC(=O)C2C1C=CC(C(O)C(c1ccccc1)c1ccccc1)N2Nc1ccccn1 (stereo not given) | 0.72 | 0.583 (inactive) | 1.44 (inactive) | -0.968 (inactive) | 1.27 | -0.519 (inactive) | 0.673 | -0.0976 | 0.0943 | 0.389
CN1C(=O)C2C=CC(C(O)c3cccs3)N(N(c3ccccc3)c3ccccc3)C2C1=O (stereo not given) | 1.2 | 1 (inactive) | 0.881 (inactive) | 0.571 (inactive) | 2.62 | -0.874 (inactive) | 0.0453 | 0.0625 | 0.932 | -0.17
CC1C2C(CCCO)=CC(C3C(=O)N(C)C(=O)C23)N1Cc1cccc(OC(F)(F)F)c1 (stereo not given) | 1.53 | 0.573 (inactive) | -0.951 (inactive) | 1.61 (inactive) | 3.13 | 0.964 (inactive) | 0.156 | 0.148 | 0.769 | 0.1
O=C(CS)NCCCCCCNC(=O)[C@H]1C[C@H]2C(=O)NCC(=O)N2[C@H]1c1cccc(OCCO)c1 | 0.863 | -0.573 (inactive) | -0.372 (inactive) | 0.585 (inactive) | 2.47 | 1.25 (inactive) | 0.0657 | 0.6 | 0.471 | -0.0612
O=C1c2ccccc2[C@](Cc2ccccc2I)(C(=O)NCCN2CCOCC2)[C@H](c2ccc(CO)cc2)N1Cc1ccccc1C(F)(F)F | 1.56 | -1.06 (inactive) | -1.06 (inactive) | -0.132 (inactive) | 2.95 | -1.82 (inactive) | -0.0376 | 0.307 | 1.01 | -0.109
C=CCNC(=O)[C@@H]1[C@H]2C(=O)O[C@H](c3ccccc3)[C@H](c3ccccc3)N2[C@H](c2ccc(OCCO)cc2)[C@@]12C(=O)Nc1ccc(C#CCNC(N)=O)cc12 | 0.872 | 0.696 (inactive) | -0.279 (inactive) | 1.92 (inactive) | 1.8 | 0.0528 (inactive) | -0.0368 | 0.216 | 0.266 | -0.182
[N-]=[N+]=Nc1ccccc1C[C@@]1(C(=O)NCc2ccccc2)N=C(c2ccc(OCCCO)cc2)O[C@@H]1c1ccccc1 | 1.54 | -1.27 (inactive) | 0.326 (inactive) | 5.57 (inactive) | 3.02 | 0.594 (inactive) | 0.271 | 0.922 | 1.03 | 0.1
COCCCNC(=O)[C@@]1(Cc2ccccc2I)c2ccccc2C(=O)N(Cc2ccccc2C(F)(F)F)[C@H]1c1ccc(CO)cc1 | 1.4 | -0.784 (inactive) | 0.25 (inactive) | 0.437 (inactive) | 2.47 | -0.627 (inactive) | -0.0654 | -0.473 | 0.03 | -0.291
COc1cccc(C)c1NC(=O)O[C@H]1[C@H](OC(=O)Nc2ccc3c(c2)OCO3)[C@H](OC(=O)Nc2ccc3c(c2)OCO3)[C@@H](OC)O[C@@H]1CO | 1.55 | 1.5 (inactive) | 0.718 (inactive) | 4.29 (inactive) | 3.19 | 0.358 (inactive) | 0.107 | 0.701 | 1.04 | -0.0192
C=CC[C@]1(C(=O)NCCN2CCOCC2)N=C(c2ccc(OCCCO)cc2)O[C@H]1c1ccccc1 | 1.17 | -1.24 (inactive) | -0.577 (inactive) | -1.15 (inactive) | 2.65 | 0.0059 (inactive) | 0.0365 | 0.816 | -0.398 | 0.174
COC(=O)[C@@]1(Cc2ccccc2)[C@H]2c3cc(C(=O)N(C)C)n(Cc4ccc(Cl)c(C(F)(F)F)c4)c3C[C@H]2CN1C(=O)c1ccccc1 | 0.813 | 1.01 (inactive) | 1.45 (inactive) | 3.56 (inactive) | 2.74 | -1.12 (inactive) | 0.146 | 1.59 | 1.01 | 0.0926
C=CCNC(=O)[C@H]1[C@@H]2C(=O)O[C@@H](c3ccccc3)[C@@H](c3ccccc3)N2[C@@H](c2ccc(OCCO)cc2)[C@]12C(=O)N(C(=O)OCCOC)c1ccc(C#CCC(C(=O)OC)C(=O)OC)cc12 | 1.54 | 2.06 (inactive) | 1.07 (inactive) | 6.82 (inactive) | 3.45 | -0.0319 (inactive) | 0.771 | 1.42 | 1.08 | 0.315
C=C(CCCC)C(=O)CC[C@H](OC(=O)c1ccccc1-c1ccccc1C(=O)O)c1cccc(OCCO)c1 | 0.317 | -0.0349 (inactive) | -0.386 (inactive) | -0.678 (inactive) | 1 | 0.171 (inactive) | -0.186 | 0.135 | -0.186 | -0.221
N#Cc1ccc(NN2C(C(O)c3ccc(B(O)O)cc3)C=CC3CN(c4ccccc4)C(=O)C32)cc1 (stereo not given) | -0.188 | 0.587 (inactive) | 0.896 (inactive) | 1.88 (inactive) | 0.847 | 1.28 (inactive) | -0.0576 | -0.345 | 0.0787 | -0.0828
